From PubChem
SMN2 splice up: SMN2 splice variant enhancement | HEK293 SMN2-luciferase splicing reporter, luminescence, 30-36 h | Potency, µM (titrated, usually from 46.1 µM), actives largely listed as activators | hit rate 2.8% among 210,000; further: nearly all actives have a fitted effect of over 55% in size
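HEK293 cells carry an SMN2 […]–luciferase reporter in which exon 7 inclusion puts luciferase in frame. Cells were plated 10-12 h before compound addition, then incubated 30-36 h at 37C. ONE-Glo luminescence was read; sodium butyrate at 4.5 mM final served as control.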
Rab9 promoter act: activators of Rab9 promoter | Huh7 Rab9 promoter-luciferase reporter, luminescence, 24 h | AID 485297 | hit rate 2.8% among 320,000 | Potency, µM (doses to about 9.22 µM), usual class: activators; further: nearly all actives have a fitted effect of over 60% in size
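Steps: seed 1500 Huh7 Rab9-luc cells per well, rest 2 h at 37 °C; add compound in DMSO; incubate 24 h; add luciferase reagent, 10 min ambient; read luminescence.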
ELG1 genotox: inducers of genotoxicity in HEK293T ELG1-luciferase cells; HEK293T ELG1-luciferase reporter, luminescence, 16 h; Potency, µM (series often up to 46 µM), usual class: activators; hit rate 1.3% among 330,000; further: nearly all actives have a fitted effect of over 60% in size
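Reporter readout depends on ELG1 protein level, which increases with genetic stress. After 16 hr compound exposure at 37 °C, luciferase activity was quantified using ONE-Glo.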
Luc counter: Kinase-Glo luciferase inhibition (counter-screen). AID 1379. Q27757. Kinase-Glo luciferase, ATP luminescence, 8 min. hit rate 0.28% among 200,000. Potency, µM (doses to about 38.3 µM), most hits filed as inhibitors; further: nearly all actives have a fitted effect of over 60% in size
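Light output from Kinase-Glo luciferase with luciferin and 10 uM ATP in 50 mM imidazole pH 7.2, KCl, MgCl2, Tween 20, BSA; compound pin-delivered, 8-min ambient incubation, then luminescence read.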
NPC1 prom act: activators of NPC1 promoter | hit rate 2.4% among 320,000 | Potency, µM (highest dose often 9.22 µM), most hits filed as activators | Huh7 NPC1 promoter luciferase reporter, 24 h; further: nearly all actives have a fitted effect of over 60% in size
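Compounds in DMSO were transferred onto Huh7 NPC1-luciferase reporter cells pre-incubated 2 h; after 24 h at 37 °C, Amplite reagent was dispensed and luminescence recorded 10 min later.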
FLuc counter: counter-screen for miR-21 project: firefly luciferase inhibitors or activators; Potency, µM (top dose mostly 57.5 µM), hits mostly inhibitors; hit rate 6.9% among 360,000; purified FLuc, Km substrates, luminescence inhibition; further: nearly all actives have a fitted effect of over 55% in size
Target sequence (P08659 whole entry, looked up): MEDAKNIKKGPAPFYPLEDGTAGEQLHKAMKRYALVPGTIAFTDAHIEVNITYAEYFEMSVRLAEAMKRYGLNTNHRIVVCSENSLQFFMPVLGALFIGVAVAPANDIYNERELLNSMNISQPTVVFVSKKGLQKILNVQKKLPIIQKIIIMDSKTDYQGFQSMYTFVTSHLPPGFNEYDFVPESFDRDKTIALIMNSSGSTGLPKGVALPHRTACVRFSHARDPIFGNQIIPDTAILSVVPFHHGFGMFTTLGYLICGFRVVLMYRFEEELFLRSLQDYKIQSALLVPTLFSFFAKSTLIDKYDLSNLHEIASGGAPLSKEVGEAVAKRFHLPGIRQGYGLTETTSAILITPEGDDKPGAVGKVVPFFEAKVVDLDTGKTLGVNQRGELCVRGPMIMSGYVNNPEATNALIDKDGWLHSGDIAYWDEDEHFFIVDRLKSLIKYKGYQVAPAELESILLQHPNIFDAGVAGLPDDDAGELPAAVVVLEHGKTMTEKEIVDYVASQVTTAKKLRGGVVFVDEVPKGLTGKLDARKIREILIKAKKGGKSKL
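Purified P. pyralis luciferase, 10 nM final, with Km-level 10 uM D-luciferin and 10 uM ATP in 50 mM Tris acetate pH 7.5, 10 mM Mg acetate, 0.01% Tween-20, 0.05% BSA; 6-point qHTS titration about 60 µM downward; luminescence read.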
Each line names hits and unclear results; the compound was inactive in the other large screens. Shown are actives, neighbours in structure and some others; about 7.4% of the full set was active somewhere. The call rests on the fitted dose curve; in most records, active means well fitted curve in the direction sought with a large enough effect; inconclusive means small, poorly fitted or top-dose-only effect, or another doubt; inactive means no such curve, though single readings can be large; an effect the other way counts as inactive or inconclusive.

CC(C)NC(=O)CN1C(=O)c2cccnc2Sc2ccccc21	none (no result: SMN2 splice up, Rab9 promoter act, ELG1 genotox, Luc counter, NPC1 prom act)
Cc1ccc(SCC(=O)Nc2nccs2)cc1	Rab9 promoter act inconclusive, ELG1 genotox inconclusive, NPC1 prom act inconclusive, FLuc counter inconclusive
Cc1ccc2c(c1)C=CC(C)N2C(=O)c1ccccc1 (configuration not stated)	none
CCc1ccccc1NC(=O)CN1C(=O)c2ccccc2Sc2ncccc21	none (no result: SMN2 splice up, Rab9 promoter act, ELG1 genotox, Luc counter, NPC1 prom act)
c1ccc(-c2csc(N3CCOCC3)n2)cc1	SMN2 splice up 11.2µM, Rab9 promoter act inconclusive, ELG1 genotox 6.31µM, NPC1 prom act inconclusive, FLuc counter 15.1µM
CCc1ccc(NC(=O)CN2CCc3ccccc3C2)cc1	ELG1 genotox inconclusive, FLuc counter 24µM
Cc1ccc(C(=O)Nc2cccc(C(=O)N/N=C/c3ccc(F)cc3)c2)cc1	Rab9 promoter act 1.4µM, NPC1 prom act 2.2µM, FLuc counter 2.4µM (no result: SMN2 splice up, Luc counter)
C=CCn1c(SCC(=O)O)nnc1-c1ccc(C(C)(C)C)cc1	FLuc counter 17µM
CC(C)(C)[C@H](NC(=O)c1ccc(N)c(Cl)c1)C(=O)N1CCC[C@H]1C(=O)N[C@H](C#N)Cc1nn[nH]n1	none (no result: SMN2 splice up, ELG1 genotox, Luc counter)
O=C(C1CC1)N1c2ccccc2Sc2ccccc21	none (no result: SMN2 splice up, Luc counter)
O=C(Cc1ccccc1)N/N=C/c1cc2c(cc1Cl)OCO2	FLuc counter inconclusive
COc1ccc(-c2nn(C)c3sc(C(=O)N4CCN(c5cccc(C)c5C)CC4)cc23)cc1OC	none (no result: Rab9 promoter act, ELG1 genotox, Luc counter, NPC1 prom act)
O=C(CSc1nnc2ccc3ccccc3n12)Nc1ccccc1Cl	FLuc counter 17µM (no result: SMN2 splice up, Rab9 promoter act, ELG1 genotox, Luc counter, NPC1 prom act)
ClC1(Cl)CC1CSc1nc2ccccc2[nH]1 (configuration not stated)	SMN2 splice up inconclusive, Rab9 promoter act inconclusive, NPC1 prom act inconclusive, FLuc counter 16.9µM
Cc1[nH]n(-c2ccccc2)c(=O)c1C(=O)Nc1ccccc1	FLuc counter 17µM (no result: SMN2 splice up, Luc counter)
CN(C)c1ccc(N=Nc2ccccc2C(=O)OCC(=O)N(C)c2ccccc2)cc1	SMN2 splice up inconclusive, FLuc counter 1.35µM
COc1ccc(-c2nnc(SCc3cc(=O)c4cc(C)cc(C)c4[nH]3)n2C)cc1	none (no result: SMN2 splice up, Rab9 promoter act, ELG1 genotox, Luc counter, NPC1 prom act)
COc1cccc(CNC(=O)Nc2cc(C(=O)NCc3cccc(F)c3)ccc2N2CCCC2)c1	none (no result: SMN2 splice up, Rab9 promoter act, ELG1 genotox, Luc counter, NPC1 prom act)
CSc1ccc(CN(C)CC(=O)NCc2ccccc2)cc1	none
O=C(/C=C/NNC(=O)c1ccccc1)c1ccc(Br)cc1	ELG1 genotox inconclusive, FLuc counter 27µM
O=C(c1ccccc1)c1cc(-c2ccccc2)on1	SMN2 splice up inconclusive, Rab9 promoter act 0.63µM, ELG1 genotox 2.1µM, Luc counter 11µM, NPC1 prom act 0.56µM, FLuc counter 0.21µM
Cc1ccc(/C(N)=N/OC(=O)CSc2ccccc2)cc1	SMN2 splice up 11µM, Rab9 promoter act 3.5µM, ELG1 genotox inconclusive, NPC1 prom act 2.5µM, FLuc counter 1.7µM
COc1ccc(OC)c(CNC(=O)CCCn2nc(C)c3c(C)n(-c4ccc(C)cc4)nc3c2=O)c1	none (no result: SMN2 splice up, Rab9 promoter act, ELG1 genotox, Luc counter, NPC1 prom act)
COc1cccc(/C=N/Nc2nn3cnnc3c3ccccc23)c1O	none
O=C(Nc1cccc(-c2ccc(N3CCOCC3)nn2)c1)c1ccccc1	Rab9 promoter act inconclusive, ELG1 genotox inconclusive, NPC1 prom act 2.82µM, FLuc counter 2.69µM (no result: SMN2 splice up, Luc counter)
O=C(N/N=C/c1ccncc1)c1cc2c(ccc3ccccc32)o1	FLuc counter inconclusive
COc1ccc(C2C(=O)N(C3CCCCC3)CC(=O)N2CCc2ccc(C)cc2)cc1OC (configuration not stated)	none (no result: SMN2 splice up, Rab9 promoter act, ELG1 genotox, Luc counter, NPC1 prom act)
CN(C)c1ccc(/C=N/NC(=O)c2ccccn2)cc1	Rab9 promoter act 0.13µM, ELG1 genotox 1.2µM, NPC1 prom act 0.5µM, FLuc counter 1.7µM (no result: SMN2 splice up, Luc counter)
